# Many of the other results were omitted from the sample, so hits are more common in it than they were.
# Tg IFNy HTS: blocks Toxoplasma gondii growth in the presence of IFN-gamma. Toxoplasma gondii growth in IFN-gamma-treated host cells; hits give low values. actives 3.8% (n = 69,000). activity change, negative = inhibition, % (no concentration beside the values); in the data active = activity change below about -70%, passing the limit was not always enough;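 note: host cells are HeLa cells infected with Toxoplasma gondii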
# * marks the source's active call; other numbers are inactive results; i = inactive; ! = not active in a repeat.
SMILES,Tg IFNy HTS
CN(C)CCCN1c2ccccc2Sc2ccc(C(F)(F)F)cc21,-89.3*!
CCN1CCCc2cc(CN(C3CCCC3)S(=O)(=O)c3ccc4[nH]c(=O)ccc4c3)ccc21,-86.5*
Cc1cnn(CC(=O)Nc2nnc(C(C)Oc3cccc(C)c3C)s2)c1 (stereo not given),-7.9
Cn1cc(-c2nc3c(c(NC4CC4)n2)CN(S(=O)(=O)c2cccc(F)c2)CC3)cn1,-73.9*
N=C1CCCN1Cc1[nH]c(=O)[nH]c(=O)c1Cl,14.3
CCOc1ccc(NC(=O)N2CCC3(CC2)NC(=O)c2ccccc2N3C)cc1,200.3
CSc1ccc(CN(CCO)C(=O)c2ccc(Cl)s2)cc1,-40.0
C[C@@H]1CN([C@H](C)CO)C(=O)c2cccc(NC(=O)Nc3ccc4c(c3)OCO4)c2O[C@@H]1CN(C)S(C)(=O)=O,12.2
N#C[C@@H]1[C@H](c2ccccc2)[C@@H](CO)N1C(=O)CCN1CCCCC1,4.7
Cc1cccc(NC(=O)c2nnn(Cc3nc(-c4ccc(OC(C)C)cc4)oc3C)c2C)c1C,-89.1*
CS(=O)(=O)N1CCCC2(CC(Nc3nccs3)CO2)C1 (stereo not given),-1.6
CCOc1cccc(C2c3[nH]c4ccccc4c3CCN2C(=O)COC)c1 (stereo not given),i
CCC(=O)Nc1ccc2c(c1)OC[C@H](C)N(Cc1ccccc1)C[C@H](C)[C@@H](OC)CN(C)C2=O,173.4
Cc1cc(C)n(-c2nc3ccccc3s2)n1,416.6
Cc1nc(CN2CCc3c(cnc(N(C)C)c3C(=O)O)C2)cs1,-41.9
CN1CCC(=C2c3ccccc3Sc3ccccc32)CC1,-10.4
COc1ccc(-c2nc3c(s2)CN(C(=O)Nc2ccc(Br)cc2)CC3)cc1,-92.5*
O=C(Nc1cc(Cl)c(-n2cccc2)cc1Cl)c1ccc(Cl)cc1,44.9
CC(C)(C)OC(=O)NCCNC(=O)c1cccs1,-42.1
COc1ccc(S(=O)(=O)Nc2ccc3c(c2)OC[C@@H](C)N(Cc2cc(F)ccc2F)C[C@@H](C)[C@H](OC)CN(C)C3=O)cc1,-89.7*
OCc1cc(-c2ccc(-c3ccn[nH]3)cc2)ccn1,57.7
C=CCn1cc(CN2CCN(C)C(=O)C2CCCC)c(C)n1 (stereo not given),8.5
CCCCNC(=O)CN(C)C(=O)c1cccc(-c2ccc(O)cc2)c1,1.8
C/C(=C\c1ccccc1)CN1CC2CCCN2C[C@H]1C (stereo not given in full),-0.9
C[C@@H]1CN([C@H](C)CO)C(=O)c2cc(NC(=O)Nc3ccccc3)ccc2O[C@@H]1CN(C)Cc1ccccc1,-3.3
SMILES,Tg IFNy HTS
CC(=O)O[C@@H]1C[C@H]2C(C)(C)C(=O)C=C[C@]2(C)[C@H]2CC[C@@]3(C)[C@H](c4ccoc4)OC(=O)[C@H]4O[C@]43[C@@]21C,52.3
CNc1nc(C2CCN(C(=O)c3c(C(C)C)noc3C)CC2)nc2c1CN(C(C)=O)CC2,15.5
O=C1CC2(CCN(c3cnccn3)C2)CN1c1ccc(F)c(F)c1 (stereo not given),-35.5
CC(C)CC(NS(=O)(=O)c1ccc2[nH]c(=O)ccc2c1)C(=O)NC1CCCCCC1 (stereo not given),6.5
Cc1noc(-c2ccc(-n3ncc(C(=O)NCCc4c[nH]c5ccccc45)c3C)nc2)n1,135.7
Cc1ccc(NC(=O)Nc2ccc(-c3nc(-c4ccccc4)co3)cc2)cc1,23.8
COc1ccc(-c2nc(CSc3nc4c(c(=O)[nH]3)CN(Cc3ccc(F)cc3)CC4)c(C)o2)cc1,-26.1
O=C(NCCN1CCCCCC1)c1nc(-c2ccc(Cl)cc2)n2c1CCCCC2,-56.1
CCNC(=O)C(C)NC(=O)c1ccc2cccnc2c1O (stereo not given),-47.4
O=C(CN1C(=O)CCc2cc(S(=O)(=O)N3CCCCC3)ccc21)NC1CCCc2ccccc21 (stereo not given),-13.5
Cc1ccc(OCC(=O)Nc2ccc(-c3nc(-c4ccc(C)cc4)co3)cc2)cc1,51.1
Cc1cccc(C(=O)Nc2ccc(-c3nc(Cn4cc(C)cn4)c(C)o3)cc2)c1,-87.1*
Cn1cc(C(F)(F)F)nc1-c1ccc(OCC(O)CNCCOc2ccc(O)c(C(N)=O)c2)cc1 (stereo not given),0.1
Cc1oc(-c2ccc(NC(=O)c3ccc(F)cc3)cc2)nc1Cn1cccn1,23.4
COc1ccc2nc(Cl)c(CNCc3ccccc3F)c(N3CCOCC3)c2c1,-99.4*
COc1cccc(-c2cc(C(=O)NCc3cc(N(C)C)nc(-c4cccnc4)n3)no2)c1,-67.9
CCN(CC)c1ncnc2c1cnn2CC(=O)NCc1ccc(F)cc1F,-104.2*
CN1CCC(n2cc(-c3ccnc(N)c3)c(-c3cccc(F)c3)n2)CC1,-97.1*
O=C(NCCc1csc(-c2ccc(Cl)cc2)n1)c1cccc(F)c1,-50.1
CCOc1cccc(C(=O)Nc2ccc(N3CCN(C(=O)c4ccco4)CC3)cc2)c1,-86.4*
CN1C(=O)CCc2cc(NC(=O)c3ccc(F)cc3)ccc21,81.1
O=C(c1cccs1)N1CCc2c([nH]c3ccccc23)C1c1cccnc1 (stereo not given),10.0
Cc1cccc(-c2nc(C)c(CCNS(=O)(=O)c3ccc(F)c(C(F)(F)F)c3)s2)c1,16.0
COc1cccc(CNC(=O)c2nc(-c3ccc(C)cc3)n3c2CCCCC3)c1,-107.9*
COc1ccccc1-c1nc(Cn2nnc(-c3nc(-c4ccc(OC(C)C)cc4)no3)c2C)c(C)o1,-4.7
SMILES,Tg IFNy HTS
Cc1cc(C)n(Cc2nc(-c3ccc(NC(=O)Cc4ccccc4F)cc3)oc2C)n1,-7.9
CC(C)c1ccc(NC(=O)Cn2c(=O)cc(C(=O)N3CCCC3)c3ccccc32)cc1,10.1
C[C@H]1[C@H](C)CC[C@]2(C(=O)O)CC[C@]3(C)C(=CCC4[C@@]5(C)C[C@@H](O)[C@H](O)[C@@](C)(CO)C5CC[C@]43C)[C@H]12 (stereo not given in full),23.2
c1ccc(-c2nnc(-c3csc(-c4cccnc4)n3)o2)cc1,302.6
CCOc1cccc(C2c3[nH]c4ccccc4c3CCN2C(=O)c2ccco2)c1 (stereo not given),-109.4*
COc1ccc([C@@H]2CC(=O)c3c(O)cc(O[C@@H]4O[C@H](CO[C@@H]5O[C@@H](C)[C@H](O)[C@@H](O)[C@H]5O)[C@@H](O)[C@H](O)[C@H]4O)cc3O2)cc1O,10.3
CCCCNC(=O)CCC1N=C2c3ccccc3N=C(SCC(=O)OCC)N2C1=O (stereo not given),-13.1
CNC(=O)CC1C(=O)NCCN1CCn1c(=O)oc2ccccc21 (stereo not given),-10.3
COCCNC(=O)c1nc(-c2cccc(F)c2)n2c1CCCCC2,94.2
COC(=O)Nc1nc2ccc(C(=O)c3ccc(F)cc3)cc2[nH]1,-68.1
COc1ccc(CNc2nc(C)nc(C)c2Oc2ccc(Cl)cc2Cl)cc1,-8.1
Cc1ccc(Cl)cc1NC(=O)COc1ccccc1Br,-83.1*
Cc1cccc2cc(C#N)c(SCC(=O)N3CCCc4ccccc43)nc12,-37.6
Cc1cc(C)cc(C(=O)N2CCc3c(CNc4ncccn4)nn(C)c3C2)c1,12.6
Cc1nc(N2CCN(c3cc(=O)[nH]nc3-c3ccccc3)CC2)c2cnn(C)c2n1,-84.0*
COc1cccc(-c2nc3c(s2)CN(C(=O)Nc2ccc(OC)cc2OC)CC3)c1,35.1
CC(C)C(=O)Nc1cccc(-c2cccc3c2CCNC3)c1,3.5
CSCCC(C)NCc1noc(-c2c(F)cccc2F)n1 (stereo not given),8.3
O=c1cc(-c2ccc(O)cc2)oc2ccc(O)cc12,-86.6*
Cc1c(C(=O)N2CCc3ccccc3C2)oc2ccc3c(c12)C(=O)CC1(CCCCC1)O3,-21.9
CCC/C=C/c1cccc(-n2cnnc2)c1,-32.3
O=C(c1ccncc1)N1C[C@@H]2[C@H](c3ccccc31)[C@@H](CO)N2Cc1ccccc1F,5.6
Cc1cc(CNC(=O)Nc2c(C)noc2C)c(C(F)(F)F)o1,-46.1
Nc1ncnc2c1ncn2[C@@H]1O[C@H](CO)[C@@H](O)[C@H]1O,14.0
CCOC(=O)C1CCN(C(=O)C2=C(C)C(=O)OC23CCN(S(C)(=O)=O)CC3)CC1,-0.5
CC(C)(C)[S@@](=O)N1Cc2cc(C(=O)NC3CCC3)nc(-c3cccc(-c4ccccc4F)c3)c2[C@H]1CCO,-68.2
COc1ccc(OC)c(S(=O)(=O)NCCc2sc(-c3ccc(C)cc3)nc2C)c1,-37.8
Cc1[nH]c2ccc(CNC(=O)c3cnc(CN4CCCC4)s3)cc2c1C,-5.2
CCCS(=O)(=O)N1CCC2(CC1)CCn1c(-c3ccc(C(N)=O)cc3)cnc12,-46.0
COc1ccc(NC(=O)c2cncc(NS(=O)(=O)c3ccc(C)cc3C)c2)c(OC)c1,50.7
